Test results published in PubChem BioAssay (NCI).
About 83,000 compounds went through this panel and 20% of them were active in at least one assay; those are over-represented in the sample as a whole.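 Plates (96-well) were seeded with cells, treated with compound at one concentration, and incubated for 48 hours before percent growth was determined.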 Active and inactive are the calls of the source. How the source made its calls: active means growth percent below 10; inactive means the rest.

Key:
Assay in all cases: NCI-60 one-dose screen, 48 h (100 = growth as untreated, 0 = no growth, -100 = all killed)
Conditions in all cases: 10 µM unless noted
[1] = tested on: T-47D breast
[2] = tested on: BT-549 breast
[3] = tested on: MDA-MB-435 melanoma
[4] = tested on: SW-620 colon
[5] = tested on: MCF7 breast
[6] = tested on: HCT-116 colon
[7] = tested on: HCC-2998 colon
[8] = tested on: KM12 colon

Measured: growth

Nc1nc(Br)nc2c1ncn2C1CC(O)C(CO)O1 (stereo not given)
inactive: [1] 70.1% | [2] 50.1% | [3] 56.5% | [4] 60.1% | [5] 28.4% | [6] 37.9% | [7] 58.9% | [8] 78.6%

c1ccc2c(-c3nc(-c4c[nH]c5ncccc45)cs3)c[nH]c2c1
inactive: [1] 93.8% | [2] 97% | [3] 84.8% | [4] 103% | [5] 83% | [6] 95% | [7] 102% | [8] 90.6%

CC/C(=N/NC(N)=O)c1ccccc1
inactive: [1] 110% | [2] 102% | [3] 110% | [4] 105% | [5] 97% | [6] 109% | [7] 103% | [8] 111%

Cc1ccc(S(=O)(=O)Nc2ccc(-c3cc(-c4cccc(F)c4)c(C#N)c(N)n3)cc2)cc1
inactive: [3] 19.6% | [5] 11.3% | [7] 39.7% | [8] 46.7%
active: [1] -27.2% | [2] 7.45% | [4] -31.7% | [6] -73.2%

C[C@]12CC[C@@H]3c4ccc(O)cc4CC[C@H]3[C@@H]1C[C@H](O)[C@@H]2O
active: [8] -72.2%
inactive: [1] 128% | [2] 95.2% | [3] 92.5% | [4] 90.1% | [5] 108% | [6] 92.8% | [7] 107%

CCCCC[C@H]1C/C=C2/C(=O)C(Cl)=C[C@@H]2C/C=C\CCCC(=O)O[C@@H](CCCCC)C/C=C2/C(=O)C(Cl)=C[C@@H]2C/C=C\CCCC(=O)O1
active: [1] -20.3% | [2] -52.7% | [3] -16.1% | [4] -41.6% | [5] -42.1% | [6] -98.7% | [7] -88.6% | [8] -73%

NC1=NN=C2N(N)C(=O)c3cnn(-c4ccccc4)c3N2c2nc(-c3ccccc3)cc(-c3ccccc3)c21
inactive: [1] 71.1% | [2] 108% | [3] 108% | [4] 104% | [5] 65.5% | [6] 93.7% | [7] 107% | [8] 103%

Cc1csc(Nc2nc(-c3cccc(Br)c3)nc(C(Cl)(Cl)Cl)n2)n1
inactive: [1] 13.9% | [2] 85.4% | [3] 65.3% | [4] 52.6% | [5] 28.9% | [6] 47.7% | [7] 16.1% | [8] 27.7%

O=c1c(CNc2ccc(S(=O)(=O)Nc3ncccn3)cc2)coc2ccccc12
inactive: [1] 81.1% | [2] 93.6% | [3] 119% | [4] 98.4% | [5] 86.1% | [6] 91.3% | [7] 101% | [8] 115%

OCC(CO)(CCl)CCl
inactive: [1] 94.2% | [2] 95.6% | [3] 105% | [4] 101% | [5] 94.2% | [6] 78.6% | [7] 101% | [8] 99.9%

C[C@H]1[C@H]2C3=CC[C@@H]4[C@@]5(C)C/C(=C/c6ccco6)C(=O)C(C)(C)[C@@H]5CC[C@@]4(C)[C@]3(C)CC[C@@]2(C(=O)N2CCOCC2)CC[C@@H]1C
inactive: [1] 32% | [2] 75.8% | [3] 97.1% | [4] 25.3% | [5] 39.4% | [6] 26.9% | [7] 90.5% | [8] 54.2%

O=C(N/N=C\c1ccccc1O)C1CC1
inactive: [1] 86.8% | [2] 112% | [3] 112% | [4] 108% | [5] 102% | [6] 107% | [7] 103% | [8] 100%

CCc1cccc(CC)c1NC(=O)c1sc2nc3c(cc2c1N)CCCC3
active: [3] 7.29%
inactive: [1] 64.3% | [2] 74.8% | [4] 70.8% | [5] 42.5% | [6] 71% | [7] 95.4% | [8] 70%

S=c1[nH]nc2ccccn12
inactive: [1] 106% | [2] 110% | [3] 108% | [4] 105% | [5] 94.3% | [6] 108% | [7] 102% | [8] 116%

Cc1cccc(C)c1NCc1nc(-c2ccccc2)n[nH]1
inactive: [1] 87.8% | [2] 94.8% | [3] 101% | [4] 109% | [5] 88.2% | [6] 98.7% | [7] 101% | [8] 103%

Cc1ccc(Nc2c(C(N)=O)cnc3ccc(S(=O)(=O)Nc4cc(C)on4)cc23)cc1
inactive: [1] 92.7% | [2] 105% | [3] 103% | [4] 105% | [5] 93.9% | [6] 94% | [7] 107% | [8] 103%

O=C1c2cccc3cccc(c23)C(=O)N1CC#Cc1ccc2c3c(cccc13)C(=O)N(CCO)C2=O
inactive: [1] 98.2% | [2] 86.4% | [3] 92.7% | [4] 92.2% | [5] 106% | [6] 78.4% | [7] 106% | [8] 101%

Cc1ccc(-c2nc3ccc(Cl)cc3c(=O)n2N2C(=O)CSC2c2ccccc2Cl)cc1 (stereo not given)
inactive: [1] 75.8% | [2] 100% | [3] 66.9% | [4] 77.8% | [5] 94.1% | [6] 53.1% | [7] 93.4% | [8] 82.3%

Clc1ccccc1-c1nc(Nc2nc3ccccc3s2)nc(C(Cl)(Cl)Cl)n1
inactive: [1] 38.7% | [2] 84.2% | [3] 49% | [4] 39.5% | [5] 32.6% | [6] 19.1% | [7] 54.1% | [8] 31.3%

Cc1ccc(-c2nc([P+](c3ccccc3)(c3ccccc3)c3ccccc3)c(N3CCOCC3)o2)cc1
inactive: [7] 14.1%
active: [1] -20.4% | [2] -13% | [3] -6.62% | [4] 9.9% | [5] 2.74% | [6] 1.88% | [8] -22.4%

O=C1C(Cl)=C(Nc2ccc(S(=O)(=O)c3ccc(NC4=C(Cl)C(=O)c5ccccc5C4=O)cc3)cc2)C(=O)c2ccccc21
active: [1] -39.6% | [4] 0.736% | [5] -55.1% | [6] -85.7% | [8] 5.09%
inactive: [2] 31.4% | [3] 10.5% | [7] 47.1%

C#CCC(C)(O)/C=C/C1=C(C)CCCC1(C)C (stereo not given)
inactive: [1] 83% | [2] 87.6% | [3] 103% | [4] 104% | [5] 97.6% | [6] 82.6% | [7] 106% | [8] 97.6%

COc1ccc(-c2c(-c3nc4ccc(N5CCOCC5)cc4[nH]3)[nH]c(C)c2C(C)=O)cc1
inactive: [1] 27.3% | [2] 64.9% | [3] 29.7% | [4] 63.4% | [5] 10.8% | [6] 34.8% | [7] 35% | [8] 46.5%

CC(C)=CCC[C@](C)(O)[C@H]1CC[C@]2(C)[C@@H]1CC[C@@H]1[C@@]3(C)C/C(=C/c4ccc(Br)cc4)C(=O)C(C)(C)[C@@H]3CC[C@]12C
inactive: [1] 64.3% | [2] 95.4% | [3] 95.3% | [4] 82.2% | [5] 82.2% | [6] 66.5% | [7] 92% | [8] 94.9%

Nc1c2c(nc3ccc(Cl)cc13)CC(c1ccccc1)CC2=O (stereo not given)
active: [3] -39.7%
inactive: [1] 54.1% | [2] 39.8% | [4] 24.8% | [5] 19% | [6] 20.3% | [7] 67.3% | [8] 26.4%

C(=C\c1c[nH]c2ccccc12)/c1ccc2ccccc2n1
inactive: [1] 68.4% | [2] 68.8% | [3] 93% | [4] 107% | [5] 63.7% | [6] 65.9% | [7] 97.8% | [8] 52.4%

O=C1CCCC=CC[C@H]2C=C(Cl)C(=O)C2=CC[C@H](CCCCC(F)(F)F)OC(=O)CCCC=CC[C@H]2C=C(Cl)C(=O)C2=CC[C@H](CCCCC(F)(F)F)OC(=O)CCCC=CC[C@H]2C=C(Cl)C(=O)C2=CC[C@H](CCCCC(F)(F)F)O1
active: [6] 7.18% [6.25 µM]
inactive: [1] 71.2% [6.25 µM] | [2] 78.5% [6.25 µM] | [3] 30.6% [6.25 µM] | [4] 17.3% [6.25 µM] | [5] 30.5% [6.25 µM] | [7] 98.5% [6.25 µM] | [8] 94.3% [6.25 µM]

O=P(O)(c1ccccc1)c1ccccc1I
inactive: [1] 84.5% | [2] 100% | [3] 104% | [4] 94.9% | [5] 96.6% | [6] 76.7% | [7] 107% | [8] 103%

Cc1ccc2c(c1)c(-c1nc(-c3c[nH]c4ncccc34)cs1)cn2C
inactive: [1] 45.3% | [2] 104% | [3] 96.5% | [4] 112% | [5] 17.4% | [6] 85.1% | [7] 80% | [8] 57.8%

CC(C)(C)c1[nH]nc2c1C(c1cc3ccccc3[nH]c1=O)Nc1cc(C(=O)OCc3ccccc3)ccc1N2 (stereo not given)
inactive: [1] 36.7% | [2] 56.4% | [3] 39.9% | [4] 54.4% | [5] 38.1% | [6] 38.4% | [7] 55.9% | [8] 31%
